Reference: the supplement of paper PMC3334620
In all, about 33,000 sequences were measured (“E-score (-0.5 to 0.5)”: median about -0.012, highest 2% from about 0.27 on). This is one part of a sample in which the highest values are shown more often than they occur.

Biological target: T1, Vhr1 (UniProt P40522)
T1 sequence: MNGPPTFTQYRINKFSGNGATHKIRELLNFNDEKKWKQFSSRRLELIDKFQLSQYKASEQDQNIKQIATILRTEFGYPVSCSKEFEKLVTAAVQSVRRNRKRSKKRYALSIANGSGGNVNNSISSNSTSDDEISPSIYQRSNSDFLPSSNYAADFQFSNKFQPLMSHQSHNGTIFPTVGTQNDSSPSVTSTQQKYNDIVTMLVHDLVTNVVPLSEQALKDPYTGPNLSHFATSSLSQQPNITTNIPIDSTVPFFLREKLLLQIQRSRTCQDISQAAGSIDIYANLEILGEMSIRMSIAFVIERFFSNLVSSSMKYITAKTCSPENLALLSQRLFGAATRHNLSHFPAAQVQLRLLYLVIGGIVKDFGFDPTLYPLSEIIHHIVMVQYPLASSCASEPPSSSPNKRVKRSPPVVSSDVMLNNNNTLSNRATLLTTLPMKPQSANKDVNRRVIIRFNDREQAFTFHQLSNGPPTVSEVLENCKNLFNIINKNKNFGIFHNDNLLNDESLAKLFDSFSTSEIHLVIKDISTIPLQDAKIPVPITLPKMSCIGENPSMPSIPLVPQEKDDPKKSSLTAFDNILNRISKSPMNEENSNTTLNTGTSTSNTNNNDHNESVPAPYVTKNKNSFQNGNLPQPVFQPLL
Assay: PBM E-score (8-mer binding enrichment) (E-score (-0.5 to 0.5)); higher = stronger / more preferred TF binding
Conditions: protein concentration: 200 nM; construct: GST-full length
How it was run: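 Detection of bound protein used fluorescent anti-GST, with scans normalised by masliner. The proteins were GST-tagged yeast transcription factors applied at about 100-200 nM to universal all-10-mer Agilent arrays made double-stranded by primer extension. Each ungapped eight-base word, pooled with its reverse complement, was scored with an E-score from the Universal PBM Analysis Suite.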

Sequence | PBM E-score
AGAACACT | 0.108
CCTAGTCC | -0.0886
GCCCTCCA | -0.133
AGCGCATA | -0.0303
CTCGATTA | 0.216
CTTCATGA | 0.145
ATGCAGTC | 0.184
TCAAGTCA | 0.111
ATACTCAA | 0.178
ATCATTAG | 0.148
GAGTCAGC | 0.476
CATTTGAA | -0.0815
CGTCATAA | 0.016
CGTGATTC | 0.326
ATTGAAGC | -0.163
GAATCAGC | 0.307
GCGAATCC | 0.0147
AACCCATA | 0.271
CGTCTCGC | -0.0775
GCCCCTCA | -0.0991
AACGACTC | 0.292
CAAGACTA | -0.0514

Sequence | PBM E-score
ACCAGTCA | 0.298
ATGAGTTG | 0.173
ACTCATAT | 0.229
GTAGTTGA | 0.277
CCAAGTCG | 0.00863
CAAGAGCG | 0.0553
AATCACAC | 0.316
ACACGACA | 0.0664
GCATCCAC | 0.0832
CCCCATGA | 0.0682
AACTGATC | 0.157
CTCAGTCC | -0.0479
GGTCGCGA | 0.194
AACTCGTA | 0.0622
CTGGGTGC | 0.123
ACTTAGGA | -0.198
CACTCAAC | 0.0922
AGACCTTA | 0.0612
AAGTCGGC | -0.177
GGCGGGCA | 0.198
CTTGAGTA | 0.0408
CTGACTGA | 0.13

Sequence | PBM E-score
CGTGACTC | 0.472
TACCAAGA | 0.0906
CACCCTCC | 0.276
CTGTATCA | -0.0153
AGATGGGG | -0.00259
CCGAATCC | 0.0952
ATGGTCCG | 0.175
ATAGTCGC | 0.243
GTGTGCGA | 0.0262
AGAATCAG | 0.283
CAAGGGCC | -0.201
AATTCGCG | -0.02
CATTCAGC | -0.161
GTAGCTTA | 0.00186
AGTCGGCA | 0.282
TGACAACA | 0.115
CAAGAGTC | 0.296
CCCAACAG | -0.0293
GCCACCCC | -0.0413
GGGCGTGA | 0.297
AATCAGGT | 0.268
ACCGAGTC | 0.254

Sequence | PBM E-score
AGTCGCCG | 0.246
GACACACA | 0.298
TGGATCCA | -0.0454
AACACCAC | 0.0462
GATCAGTA | 0.121
GGGCTGGA | -0.0152
CACCCGAC | 0.0689
ACGATTGC | 0.0187
AAAATAAT | 0.0747
GACTACCA | 0.306
TATAAGCA | 0.00418
CACTCAGC | 0.044
CGGCCTCA | 0.024
AACTGGCT | -0.204
TATTCAGA | 0.178
TCGTCGCA | 0.111
CACGGCGG | 0.102
CAGTCATG | 0.406
AGACTCAC | 0.399
AGTATATA | 0.33
ATACTCAT | 0.277
AAGCTCCA | 0.111

Sequence | PBM E-score
GCCCGCCC | 0.137
AGACTCAG | 0.242
GGGAGTAA | 0.0449
CACCCTCA | 0.0412
CTCACGCC | 0.239
GGATTCAA | -0.0312
ATAGGCAA | -0.246
ACCTCGAC | -0.00505
ACTAAACG | -0.0382
ACGTTGAC | 0.0527
TACTGCAA | -0.0559
AAGCAAGT | -0.0526
CCGAGTCG | 0.336
AATTGTTA | -0.0275
CGTCACGA | 0.00392
CAACCCGG | -0.116
ATCACATA | 0.19
AACTCCTC | -0.268
AACCTCAA | -0.195
GACGAGTA | 0.077
GCTTAAAA | -0.0463
